Laboratory results from PubChem BioAssay (NCI).
This is part of a sample that, as a whole, favours compounds with a hit. Of some 79,000 tested, about 15% had one in any assay. Unmarked numbers belong to inactive results. Calls of active or inactive are those of the source. Rule as the data show it: active = growth inhibition above about 70%; inactive = the rest. Starred links: 1 amine or outer side, 2 acyl side, 3 side chain; linkers in the order of their positions; H or OH if unused. Positions of bridges follow the written chain, without caps; N, C: chain ends. Non-standard residues stand in square brackets, D forms with d. Residues, ends and D or L forms follow the SMILES beside them. Chains are numbered I, II in the order given. Actinocin(9to1) = Cc1c2oc3c(C)ccc(C(=O)[*:1])c3nc-2c(C(=O)[*:2])c(N)c1=O; aThr = C[C@H](O)[C@H](N)C(=O)O; NMeV = CN[C@H](C(=O)O)C(C)C; Sar = CNCC(=O)O

Assay: NCI Yeast Anticancer Drug Screen. Data for the rad52 strain (AID 147);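 also: 0% = growth of vehicle-treated control cultures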
Conditions: S. cerevisiae rad52 mutant growth inhibition, hits give high values
Protocol: Growth inhibition of yeast strains with defined genetic alterations is measured as a screen for potential anti-cancer activity. Selected strains with alterations in DNA damage repair or cell cycle control were exposed to compounds and growth inhibition was measured relative to vehicle treated controls. The strain used in this assay is rad52

Structure (SMILES)	growth inhibition (at 1.2 µM) [%]	growth inhibition (at 3.7 µM) [%]	growth inhibition (at 11.0 µM)	growth inhibition (at 33.0 µM)	growth inhibition (at 100.0 µM)
OC(c1ccc(Br)cc1)(c1cccs1)C1CC1 (stereo not given)	13	21	57%	92% (active)	87% (active)
Clc1ccc(C(c2ccc(Cl)cc2)N2CCNCC2)cc1	2	-3	-1%	46%	98% (active)
CCOC(=O)C1=C(C)NC(C)=C(C(=O)OCC)C1c1ccc(Cl)cc1	-13	6	92% (active)	78% (active)	92% (active)
CN1CCN(c2ccc3nc(-c4ccc5nc(-c6ccc(O)cc6)[nH]c5c4)[nH]c3c2)CC1	8	-1	98% (active)	38%	98% (active)
COc1cc(C(C)(C)C)cc(OC)c1C(O)(c1c(OC)cc(C(C)(C)C)cc1OC)c1c(OC)cc(C(C)(C)C)cc1OC	-10	33	88% (active)	92% (active)	84% (active)
Cc1ccc2nc(N/N=C/c3ccc(C)s3)cc(C)c2c1	-26	-40	-47%	98% (active)	98% (active)
Cc1c2oc3c(C)ccc(C(=O)N[C@@H]4C(=O)N[C@H](C(C)C)C(=O)N5CCC[C@H]5C(=O)N(C)CC(=O)N(C)[C@@H](C(C)C)C(=O)O[C@H]4C)c3nc-2c(C(=O)N[C@@H]2C(=O)N[C@H](C(C)C)C(=O)N3CCC[C@H]3C(=O)N(C)CC(=O)N(C)[C@@H](C(C)C)C(=O)O[C@H]2C)c(N)c1=O (I: [aThr][dV]P[Sar][NMeV] / II: [aThr][dV]P[Sar][NMeV]; ester I:1-I:C, II:1-II:C; linker I:N-II:N via Actinocin(9to1))	5	38	85% (active)	96% (active)	98% (active)
Cc1ccc(S(=O)(=O)N/N=C/c2c(O)ccc3ccccc23)cc1	-8	9	81% (active)	83% (active)	79% (active)
